Here are results for seven molecules from PubChem BioAssay (EPA / NIEHS).

Experiment [1] can be described thus: ATG_CRE_CIS: Attagene CIS-FACTORIAL HepG2 Assay for human cAMP Responsive Element (CRE) binding protein 3 (AID 2282926). To be noted: HepG2 CRE cis-reporter, Attagene multiplexed mRNA; actives raise or lower the signal. A digest of the protocol:
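HepG2 cells transiently transfected with cis-element-driven multiple reporter transcription units; CRE reporter mRNA measured 24 h after dosing by RT-PCR, 6-FAM labelling, HpaI digestion and capillary electrophoresis. Bidirectional fit versus DMSO baseline.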

Experiment [2] addresses CCAAT/enhancer-binding protein beta (Homo sapiens) (UniProt P17676). Briefly: ATG_C_EBP_CIS: Attagene CIS-FACTORIAL HepG2 Assay for human CCAAT/Enhancer Binding Protein (C/EBP) beta (AID 2282927). Particulars: HepG2 Attagene cis-factorial transcription factor reporter; actives raise or lower the signal. The procedure, abridged:
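RT-PCR/capillary electrophoresis fluorescence of reporter mRNA, 24 h post-dose, in HepG2 cells carrying transfected cis-promoter reporter units. Bidirectional curve fitting against DMSO baseline captures gain or loss of signal.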

Experiment [3] in a line: ATG_CMV_CIS: Attagene CIS-FACTORIAL HepG2 Assay for human CMV (Internal Marker) (AID 2282928).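 Note: endpoint acts as a background internal control marker rather than a target.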 Particulars: HepG2 CMV promoter reporter, transcription factor profiling; actives raise or lower the signal. The procedure, abridged: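 Endogenous transcription factor activity read in HepG2 via transfected cis-promoter reporter units. After 24 h dosing, reporter mRNA measured by RT-PCR/capillary electrophoresis; gain or loss of signal fit relative to DMSO.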

A short description of experiment [4]: ATG_DR4_LXR_CIS: Attagene CIS-FACTORIAL HepG2 Assay for human Liver X Receptor (LXR), DR4 submotif (AID 2282929). Particulars: HepG2 Attagene DR4 cis-reporter, mRNA transcription; actives raise or lower the signal. A digest of the protocol:
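After transient transfection with multiplexed cis-promoter reporter units, HepG2 cells received test chemicals for 24 h. Reporter mRNA induction, detected by fluorescence after RT-PCR and capillary electrophoresis, was scored relative to DMSO.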

Experiment [5] in a line: ATG_AP_1_CIS: Attagene CIS-FACTORIAL HepG2 Assay for human Activator Protein 1 (AP-1) (AID 2282931). To be noted: HepG2 Attagene cis-factorial AP-1 reporter mRNA; actives raise or lower the signal. The procedure, abridged:
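After 24 h incubation with test chemical, RNA from transfected HepG2 cells was reverse-transcribed, amplified, fluorescently labelled and digested before capillary electrophoresis. Reporters were driven by cis-regulatory promoters; activity fitted bidirectionally versus DMSO.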

The nature of experiment [6]: ATG_BRE_CIS: Attagene CIS-FACTORIAL HepG2 Assay for human Bone Morphogenetic Protein (BMP) Response Element (BRE) (AID 2282933). To be noted: HepG2 BMP response element reporter, Attagene transcription factor profiling; actives raise or lower the signal. A digest of the protocol:
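Gain- or loss-of-signal was derived by bidirectional fitting against DMSO controls. The signal came from reporter mRNA, measured by RT-PCR and capillary electrophoresis, in HepG2 cells transiently carrying multiple reporter units and dosed for 24 h.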

A short description of experiment [7]: ATG_E_Box_CIS: Attagene CIS-FACTORIAL HepG2 Assay for human Enhancer Box (E-box) (AID 2282936). To be noted: HepG2 E-box cis-reporter transcription, actives raise or lower the signal. A digest of the protocol:
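HepG2 cells transiently transfected with multiplexed cis-element reporter units sensing endogenous transcription factor activity; 24 h compound exposure. Reporter mRNA measured by RT-PCR, 6-FAM primer extension, HpaI digestion and capillary electrophoresis; bidirectional fit versus DMSO.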

Experiment [8] can be described thus: ATG_M_19_CIS: Attagene CIS-FACTORIAL HepG2 Assay for M19 Transcription Factor (Internal Marker) (AID 2282939). Particulars: HepG2 Attagene CIS-FACTORIAL M19 internal marker reporter; actives raise or lower the signal. A digest of the protocol:
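Following a 24 h exposure, RNA from transfected HepG2 cells was reverse-transcribed, PCR-amplified with reporter-specific primers, end-labelled with 6-FAM and HpaI-digested before capillary separation. Values represent gain or loss versus DMSO.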

Experiment [9] in a line: ATG_GATA_CIS: Attagene CIS-FACTORIAL HepG2 Assay for human GATA Binding Protein (AID 2282944). Particulars: HepG2 GATA cis-element reporter, Attagene multiplex mRNA; actives raise or lower the signal. A digest of the protocol:
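DMSO serves as negative control and baseline for bidirectional fitting of reporter mRNA changes. HepG2 cells bearing transiently transfected cis-promoter reporters were exposed 24 h; transcripts detected via RT-PCR and capillary electrophoresis.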

Experiment [10] is described as follows: ATG_ISRE_CIS: Attagene CIS-FACTORIAL HepG2 Assay for human Interferon Regulatory Factor 1 (IRF1) binding to an Interferon-Stimulated Response Element (ISRE) (AID 2282948). To be noted: HepG2 ISRE cis-reporter (Attagene), mRNA transcription readout; actives raise or lower the signal. The procedure, abridged: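 Transfected HepG2 (multiple reporter transcription units, cis elements) dosed 24 h. RNA → oligo(dT) RT → PCR → 6-FAM primer extension → HpaI → CE. DMSO = negative control/baseline.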

Experiment [11] in a line: ATG_M_32_CIS: Attagene CIS-FACTORIAL HepG2 Assay for M32 Transcription Factor (Internal Marker) (AID 2282949).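 Note: background control marker of the multiplexed CIS panel rather than a real target.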 To be noted: HepG2 Attagene cis-factorial M32 reporter, mRNA; actives raise or lower the signal. A digest of the protocol: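 Internal background marker read-out: RT-PCR/capillary electrophoresis fluorescence of reporter transcripts from transiently transfected HepG2 cells after 24 h chemical exposure. Activity fitted bidirectionally relative to DMSO negative control.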

The nature of experiment [12]: ATG_M_06_CIS: Attagene CIS-FACTORIAL HepG2 Assay for M06 Transcription Factor (Internal Marker) (AID 2282950). Particulars: HepG2 Attagene CIS-FACTORIAL M06 internal marker reporter; actives raise or lower the signal. The procedure, abridged:
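Fluorescence-labelled RT-PCR products from cis-promoter reporter units, cut with HpaI and resolved by capillary electrophoresis, give the signal. Cells are human HepG2, dosed for 24 h. Serves as background control, fitted relative to DMSO.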

Experiment [13] can be described thus: ATG_MRE_CIS: Attagene CIS-FACTORIAL HepG2 Assay for human Metal Responsive Element (MRE) (AID 2282954). Particulars: HepG2 MRE cis-reporter transcription, Attagene multiplex; actives raise or lower the signal. A digest of the protocol:
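HepG2 cells transiently transfected with multiple cis-element reporter units measure endogenous MTF1-driven transcription. After 24 h compound exposure, reporter mRNA is quantified by RT-PCR with 6-FAM labelling, HpaI digestion and capillary electrophoresis; bidirectional fits versus DMSO.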

Experiment [14] addresses Paired box protein Pax-6 (Homo sapiens) (UniProt P26367). Briefly: ATG_Pax6_CIS: Attagene CIS-FACTORIAL HepG2 Assay for human Paired Box 6 (PAX6) (AID 2282956). Particulars: HepG2 CIS-FACTORIAL PAX6 reporter transcription, RNA readout; actives raise or lower the signal. The procedure, abridged: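 Transient MRTU transfection of HepG2 → compound exposure 24 h → TriZol RNA, oligo(dT) RT → PCR, 6-FAM primer extension, HpaI cut → capillary electrophoresis; activity fitted both directions against DMSO.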

The nature of experiment [15]: ATG_PXRE_CIS: Attagene CIS-FACTORIAL HepG2 Assay for human Pregnane X Receptor Element (PXRE) (AID 2282957). To be noted: HepG2 Attagene CIS-FACTORIAL PXRE reporter, mRNA; actives raise or lower the signal. The procedure, abridged:
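HepG2 cells transiently transfected with cis-element-driven multiplexed reporter units; after 24 h chemical exposure, reporter mRNA measured by RT-PCR, 6-FAM labelling, HpaI digestion and capillary electrophoresis. Bidirectional fitting relative to DMSO.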

The nature of experiment [16]: ATG_Sox_CIS: Attagene CIS-FACTORIAL HepG2 Assay for human SRY-box transcription factor (SOX) (AID 2282960). Particulars: HepG2 Attagene cis-factorial SOX reporter, mRNA; actives raise or lower the signal. The procedure, abridged:
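Using transiently transfected HepG2 cells, reporter transcription driven by cis elements was assessed 24 h after dosing. Signal was fluorescence of capillary-separated RT-PCR products, with DMSO defining baseline activity.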

Experiment [17] concerns the target Transcription factor Sp1 (Homo sapiens) (UniProt P08047). Briefly: ATG_Sp1_CIS: Attagene CIS-FACTORIAL HepG2 Assay for human Specificity Protein 1 (Sp1) (AID 2282961). Particulars: HepG2 Sp1 cis-reporter transcription, actives raise or lower the signal. A digest of the protocol:
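After transient transfection of HepG2 cells with cis-promoter reporter units and 24 h chemical treatment, reporter transcripts were quantified by RT-PCR and capillary electrophoresis fluorescence. Gain- and loss-of-signal fitted against DMSO.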

A short description of experiment [18]: ATG_TA_CIS: Attagene CIS-FACTORIAL HepG2 Assay for human TA Basal Promoter (AID 2282964). Particulars: HepG2 Attagene CIS-factorial TA basal promoter reporter; actives raise or lower the signal. A digest of the protocol:
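Multiplexed mRNA reporter assay, HepG2, 24 h. Reporter cDNA amplified, 6-FAM primer-extended, HpaI-cut, CE-sized; DMSO = negative control and baseline.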

Experiment [19] is described as follows: ATG_TCF_b_cat_CIS: Attagene CIS-FACTORIAL HepG2 Assay for human T-Cell-Factor with beta-catenin (TCF/b-cat) (AID 2282965). To be noted: HepG2 TCF/beta-catenin cis-reporter transcription, actives raise or lower the signal. A digest of the protocol:
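HepG2 cells transiently transfected with multiple cis-promoter-regulated reporter transcription units, so endogenous transcription factor activity is measured. Reporter mRNA read 24 hours after dosing by RT-PCR, fluorescent labelling and capillary electrophoresis; bidirectional fitting against DMSO.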

A short description of experiment [20]: ATG_TAL_CIS: Attagene CIS-FACTORIAL HepG2 Assay for human TAL Basal Promoter (AID 2282966).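 Note: background control endpoint measuring basal TAL promoter reporter mRNA not a specific factor.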 Particulars: HepG2 Attagene cis-factorial TAL promoter reporter; actives raise or lower the signal. The procedure, abridged:
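HepG2 cells transiently transfected with multiplexed cis-promoter reporter units, dosed 24 h. Reporter mRNA quantified by RT-PCR, 6-FAM labelling, HpaI digestion and capillary electrophoresis; TAL basal promoter serves as background control, fitted bidirectionally versus DMSO.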

Activity calls are given as the source filed them. Rule for the calls: active = hit-call score of the fitted dose curve at least 0.9, where 1 is the maximum; inactive = score below 0.9.

Sequence of Transcription factor Sp1 (Homo sapiens) (P08047 whole entry, looked up): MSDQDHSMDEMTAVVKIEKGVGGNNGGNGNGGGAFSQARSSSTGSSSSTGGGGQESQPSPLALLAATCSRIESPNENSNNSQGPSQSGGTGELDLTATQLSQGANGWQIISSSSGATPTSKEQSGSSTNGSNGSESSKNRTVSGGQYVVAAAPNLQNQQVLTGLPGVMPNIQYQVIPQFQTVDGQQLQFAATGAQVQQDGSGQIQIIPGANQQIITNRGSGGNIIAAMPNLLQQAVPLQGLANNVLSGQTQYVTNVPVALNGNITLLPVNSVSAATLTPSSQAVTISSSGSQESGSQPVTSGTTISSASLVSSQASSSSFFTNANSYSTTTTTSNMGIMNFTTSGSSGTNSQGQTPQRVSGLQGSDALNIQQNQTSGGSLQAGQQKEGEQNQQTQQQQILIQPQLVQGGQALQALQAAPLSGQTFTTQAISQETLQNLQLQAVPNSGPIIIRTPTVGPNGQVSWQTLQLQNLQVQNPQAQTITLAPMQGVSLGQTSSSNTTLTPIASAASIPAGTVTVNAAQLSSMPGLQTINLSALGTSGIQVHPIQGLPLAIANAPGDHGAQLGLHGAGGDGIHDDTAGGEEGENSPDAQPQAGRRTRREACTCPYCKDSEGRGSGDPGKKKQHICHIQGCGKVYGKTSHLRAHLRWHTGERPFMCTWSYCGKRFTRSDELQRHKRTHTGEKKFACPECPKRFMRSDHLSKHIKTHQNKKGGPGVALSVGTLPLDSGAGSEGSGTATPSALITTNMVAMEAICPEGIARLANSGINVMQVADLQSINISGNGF
Sequence of CCAAT/enhancer-binding protein beta (Homo sapiens) (P17676 whole entry, looked up): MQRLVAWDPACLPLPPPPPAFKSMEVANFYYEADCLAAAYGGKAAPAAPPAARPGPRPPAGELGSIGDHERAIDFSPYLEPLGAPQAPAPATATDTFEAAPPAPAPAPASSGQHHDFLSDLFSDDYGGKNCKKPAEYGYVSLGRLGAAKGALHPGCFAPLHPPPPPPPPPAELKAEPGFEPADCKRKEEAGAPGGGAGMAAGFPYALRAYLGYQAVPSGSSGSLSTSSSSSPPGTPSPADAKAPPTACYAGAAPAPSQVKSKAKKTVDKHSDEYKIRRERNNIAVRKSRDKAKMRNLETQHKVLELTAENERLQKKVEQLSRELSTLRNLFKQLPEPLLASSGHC
Sequence of Paired box protein Pax-6 (Homo sapiens) (P26367 whole entry, looked up): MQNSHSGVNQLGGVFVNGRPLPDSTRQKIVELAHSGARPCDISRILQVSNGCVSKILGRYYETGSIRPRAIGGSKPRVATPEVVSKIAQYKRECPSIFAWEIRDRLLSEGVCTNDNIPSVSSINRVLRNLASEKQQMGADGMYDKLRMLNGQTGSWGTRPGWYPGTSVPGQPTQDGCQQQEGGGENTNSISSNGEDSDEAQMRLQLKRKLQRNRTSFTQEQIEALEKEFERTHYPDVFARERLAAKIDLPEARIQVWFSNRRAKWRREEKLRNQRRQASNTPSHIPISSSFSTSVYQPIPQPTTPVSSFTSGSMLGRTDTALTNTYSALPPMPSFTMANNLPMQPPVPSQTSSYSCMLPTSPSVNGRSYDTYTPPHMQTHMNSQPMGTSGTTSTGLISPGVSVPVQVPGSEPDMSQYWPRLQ

What is called AC50 is the concentration at which the activity in the assay is half-maximal. As to `O=C(O)Cc1c[nH]c2ccccc12`, the molecule was classed as inactive in experiment [1], in experiment [2], in experiment [3], in experiment [4], in experiment [5] and in experiment [6]. The result in experiment [7], in [8], in experiment [9], in experiment [10], in experiment [11] and in experiment [12] was inactive. The molecule was called inactive in experiment [13], in experiment [14], in [16], in [17], in experiment [18] and in [19]. Further, in experiment [20], the result was inactive. In addition, in [15], the AC50 was 35.4 µM (active).

Consider `CCCCCCCCCC/C=C/C1CC(=O)OC1=O` (stereo not given), for which the molecule was called inactive in experiment [1], in experiment [2], in [3], in experiment [4], in experiment [5] and in experiment [6]. The result in [7], in [8], in experiment [9], in [10], in [11] and in [12] was inactive. Also, the molecule was classed as inactive in [13], in experiment [14], in experiment [15], in experiment [16], in experiment [17] and in experiment [18]. Besides, the result in experiment [19] and in experiment [20] was inactive.

As for `COC(OC)C(C)c1ccccc1` (stereo not given), the molecule was classed as inactive in experiment [1], in experiment [2], in [3], in [4], in [5] and in experiment [6]. Besides, the outcome in experiment [7], in [8], in experiment [9], in [10], in [11] and in experiment [12] was inactive. For the same molecule, the call in experiment [13], in experiment [14], in [16], in experiment [17], in experiment [18] and in [19] was inactive. In experiment [20], the molecule was classed as inactive. In [15], the AC50 was 27.2 µM (active).

As to `CCCCCC1CCCC(=O)O1` (stereo not given), the molecule was classed as inactive in experiment [1], in experiment [2], in experiment [3], in experiment [4], in experiment [5] and in [6]. In addition, the outcome in experiment [7], in [8], in experiment [9], in experiment [10], in experiment [11] and in experiment [12] was inactive. Further, the call in experiment [13], in [14], in [16], in experiment [17], in experiment [18] and in [19] was inactive. Besides, in experiment [20], the molecule was classed as inactive. Besides, the AC50 in experiment [15] is 44.5 µM (active).

In the case of `O=S(=O)(O)c1cccc2ccccc12`, the outcome in [1], in experiment [2], in experiment [3], in experiment [4], in [5] and in experiment [6] was inactive. Also, the result in [7], in experiment [8], in [9], in experiment [10], in [11] and in experiment [12] was inactive. Besides, the result in experiment [13], in [14], in experiment [15], in experiment [16], in experiment [17] and in experiment [18] was inactive. The outcome in experiment [19] and in [20] was inactive.

`CC(=O)c1nccs1`: the outcome in experiment [1], in [2], in [3], in experiment [4], in experiment [5] and in experiment [6] was inactive. The outcome in experiment [7], in [8], in experiment [9], in experiment [10], in [11] and in [12] was inactive. Also, the molecule was classed as inactive in experiment [13], in experiment [14], in [15], in experiment [16], in [17] and in experiment [18]. In addition, the call in [19] and in [20] was inactive.

Take `O=[N+]([O-])c1ccccc1C(F)(F)F`: the result in [1], in [2], in [3], in experiment [4], in experiment [5] and in experiment [6] was inactive. For the same molecule, the outcome in experiment [7], in experiment [8], in experiment [9], in [10], in experiment [11] and in [12] was inactive. Moreover, the call in experiment [13], in [14], in experiment [15], in experiment [16], in experiment [17] and in [18] was inactive. Further, the call in [19] and in [20] was inactive.
